# In the library only some 6.6% were active in any assay of this set; here they are far more common.
# GDH-TPI counter = GDH-TPI coupling enzyme inhibitors, primary screen, artefact control for M. tuberculosis FBA inhibitor project, biochemical, absorbance, full deck. GDH-TPI coupled enzyme counterscreen, NADH absorbance. 1.2% of 360,000 active. inhibition, % at 4.8 µM; in the data active = inhibition above about 30%;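 also: 0% = DMSO wells and 100% = wells lacking the enzyme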
# BoNT F protease = BoNT/F light chain protease inhibitors, primary screen, biochemical, flow cytometry, MLPCN library; Botulinum neurotoxin type F light chain protease (Clostridium botulinum); 0.22% of 360,000 active; inhibition, % at 10 µM; Multiplex microsphere protease cleavage assay; in the data active = inhibition above about 35%, passing the limit was not always enough; inconclusive = no clear call, values can overlap the other calls; also: plate controls were buffer without enzyme for full effect and enzyme alone for no effect
# Autofluor counter = counter-screen for toxin protease inhibitors: compound fluorescence. compound autofluorescence counterscreen, microsphere flow cytometry; active compounds read high. fluorescence intensity (concentration not given with the values). 3.1% of 360,000 active. AID 624483; in the data active = fluorescence intensity above about 16000; inconclusive = no clear call, values can overlap the other calls
# BoNT-A LC inh2 = BoNT/A light chain protease inhibitors, primary screen, biochemical, flow cytometry, MLPCN library. Botulinum neurotoxin type A light chain protease (Clostridium botulinum A str. ATCC 3502). multiplex microsphere protease substrate cleavage. inhibition, % at 10 µM. 0.17% of 360,000 active; also: plate controls were buffer without enzyme for full effect and enzyme alone for no effect
# Anthrax LF inh2 = Bacillus anthracis LF protease inhibitors, primary screen, biochemical, multiplex microsphere, MLPCN library | inhibition, % at 10 µM | 0.12% of 360,000 active | multiplex microsphere protease cleavage assay | Lethal factor (Bacillus anthracis), P15917; also: plate controls were buffer without enzyme for full effect and enzyme alone for no effect
# Mtb FBA inh = Mtb FBA enzyme inhibitors, primary screen, biochemical, fluorescence, strain H37Rv | inhibition, % at 1 µM | 2.3% of 360,000 active | purified M. tuberculosis FBA, fluorescence read-out; in the data active = inhibition above about 27%;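 also: 0% = vehicle and 100% = reference inhibitor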
# Target sequence (P9WQA3 whole entry, looked up): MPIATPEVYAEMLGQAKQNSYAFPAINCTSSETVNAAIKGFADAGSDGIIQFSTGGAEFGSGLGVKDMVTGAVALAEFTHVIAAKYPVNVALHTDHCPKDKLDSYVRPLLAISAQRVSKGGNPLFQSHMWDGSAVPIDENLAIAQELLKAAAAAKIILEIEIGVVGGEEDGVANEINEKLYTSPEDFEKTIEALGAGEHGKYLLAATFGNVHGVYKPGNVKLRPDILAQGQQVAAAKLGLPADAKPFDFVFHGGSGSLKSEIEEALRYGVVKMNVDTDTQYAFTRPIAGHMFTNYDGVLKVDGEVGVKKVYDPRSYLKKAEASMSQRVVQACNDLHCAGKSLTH
# BoNT-A LC CP1 = BoNT/A light chain protease inhibitors, confirmation, biochemical, flow cytometry, cherry pick 1. shares compounds with BoNT F protease. multiplex microsphere protease assay. inhibition, % at 10 µM. 3% of 720 active. AID 602139, 2011; in the data active = inhibition above about 32%
# BoNTF LC inh 1 = BoNT/F light chain protease inhibitors, confirmation, biochemical, flow cytometry, cherry pick 1; shares compounds with BoNT F protease; multiplex microsphere protease cleavage assay; 720 tested, under 10 active; inhibition, % at 10 µM; call rule not given here
# Anthrax LF CP1 = Bacillus anthracis LF protease inhibitors, confirmation, biochemical, multiplex microsphere, cherry pick 1; shares compounds with BoNT F protease; multiplex microsphere protease cleavage assay; inhibition, % at 10 µM; 720 tested, under 10 active; call rule not given here
# Starred values were filed as active, the others as inactive; ? = inconclusive; . = not tested or not shown. Rule as the data show it, unless noted: active = inhibition above about 30%; inconclusive = no clear call, values can overlap the other calls; inactive = below that.
SMILES,GDH-TPI counter,BoNT F protease,Autofluor counter,BoNT-A LC inh2,Anthrax LF inh2,Mtb FBA inh,BoNT-A LC CP1,BoNTF LC inh 1,Anthrax LF CP1
Cc1nnc(N(C(=O)c2cnccn2)c2ccccc2)s1,12.0,32.7,3628,-0.4,-5.1,5.9,0.4,-1.3,2.3
O=C(O)c1cc(-c2ccccc2)c(N2CCOCC2)s1,18.3,21.1,2262,84.4*,69.2*,-3.3,0.4,0.2,2.3
CCc1ccc(CNC(=O)c2ccc3nc(C4CCCCC4)oc3c2)nc1,5.2,-5.4,?,-2.0,-2.8,-0.1,.,.,.
CN(c1ccccc1)S(=O)(=O)c1nnc(NC(=O)c2ccco2)s1,27.5,4.8,5248,0.9,-0.1,0.9,.,.,.
Cc1cccc(CCNS(=O)(=O)c2ccc(S(=O)(=O)N3CCC(C)CC3)cc2)c1,6.7,32.4,8054,4.4,3.1,2.0,0.3,-1.1,-1.0
CN(C)C(=O)c1cn(CCC#N)nc1-c1ccc2ccccc2c1,2.2,52.0*,3918,0.4,11.7,-0.5,-0.8,-11.7,-0.1
CCN(CC)C(=O)CSc1nc(Cc2ccccc2)nc2ccccc12,0.8,?,4268,1.6,39.8*,0.4,2.4,0.3,1.8
Cc1cccc(NC(=O)C2CCN(C(=O)N3CCOc4ccccc43)CC2)c1C,-8.7,2.3,5792,-0.8,-1.1,-5.9,.,.,.
Cc1c(N=C/C=C2\N(C)c3ccccc3C2(C)C)c(=O)n(-c2ccccc2)n1C,23.3,7.2,8872,0.2,-5.7,-3.0,.,.,.
CCC1(C)Cc2c(C#N)c(SC)nc(N3CCOCC3)c2CO1 (configuration not stated),14.5,?,3640,0.3,32.1*,0.3,0.6,-1.3,0.9
COc1cc([N+](=O)[O-])cc2sc(NC(=O)c3c(F)cccc3F)nc12,-0.6,-3.5,4478,-0.5,1.2,0.6,.,.,.
COC(=O)C[C@H]1C[C@H]2c3cc(NS(=O)(=O)c4cccc(OC)c4)ccc3O[C@H]2[C@@H](CO)O1,5.2,3.0,3556,0.0,1.5,-2.4,.,.,.
Cc1sc2nc(SCC(=O)NCc3ccco3)n(C)c(=O)c2c1C,6.6,-4.0,3206,0.9,-1.6,0.5,.,.,.
O=S(=O)(NCCN1CCCC1)c1ccc(Br)cc1,6.5,9.1,3136,0.5,3.6,-0.2,.,.,.
Cc1cc(OCC(=O)NNC(=S)NC(=O)c2ccc(Br)o2)ccc1Cl,-1.7,-5.6,5288,-2.0,-2.4,-2.5,.,.,.
CCCCNc1nnc(SCC(=O)c2c[nH]c3ccccc23)s1,8.9,-22.2,5750,54.2*,20.1,-1.2,14.1,-21.2,13.6
O=C(NCC(=O)N1CCCC1)c1ccc(Cl)cc1,-0.4,13.1,2980,0.1,31.3*,1.7,0.4,-2.9,-0.5
CC1CC(C)CN(CCCNC(=O)C2CCN(c3nnc(-n4cccc4)s3)CC2)C1 (configuration not stated),5.6,-3.5,4628,-1.4,-7.3,0.8,.,.,.
Nc1nc(SCC(=O)Nc2cc(-c3ccccc3)nn2-c2ccccc2)n[nH]1,5.0,40.1*,5643,?,6.9,5.8,1.3,-2.9,-2.9
CCc1ccc(C(=O)CN2C(=O)C(C)N(c3ccc(C)cc3)C2=O)cc1 (configuration not stated),3.5,49.9*,2666,4.1,-0.3,-1.4,-0.1,-0.7,-4.0
CC(NC(=O)c1ccco1)C(=O)OCC(=O)N1CCCCCC1 (configuration not stated),-4.2,-20.2,4165,-2.2,-5.5,-1.9,.,.,.
CN1CCN(c2nc(C(N)=O)cc(-c3ccccc3)n2)CC1,-4.3,36.0*,4065,-0.4,-0.2,-6.8,0.6,-4.1,-1.8
O=C(Cc1ccc(Cl)cc1)NC1CCCCCC1,1.5,39.8*,3892,-3.0,12.1,2.1,0.5,-4.5,-2.7
Cn1c(N)c(C(=O)COC(=O)COc2ccccc2C#N)c(=O)n(C)c1=O,1.6,0.8,4301,-0.2,-2.5,1.6,.,.,.
O=C(Nc1c[nH]c(=O)[nH]c1=O)c1cc([N+](=O)[O-])cc([N+](=O)[O-])c1,2.8,135.2*,4035,-5.0,7.4,1.0,1.3,76.5*,0.6
SMILES,GDH-TPI counter,BoNT F protease,Autofluor counter,BoNT-A LC inh2,Anthrax LF inh2,Mtb FBA inh,BoNT-A LC CP1,BoNTF LC inh 1,Anthrax LF CP1
Nc1ccc(S(=O)(=O)Nc2nccc(/C=C/c3cccc(Br)c3)n2)cc1,19.9,36.7*,3522,-0.8,3.2,-6.2,-0.2,-2.0,-0.6
CCN(CC)CCNC(=O)c1ccc(NC(=O)c2ccccc2-c2ccc(C(F)(F)F)cc2)cc1,5.8,4.5,3107,-1.5,1.2,-0.3,.,.,.
CCNC(=S)N/N=C/c1cccc(OCc2c(F)cccc2Cl)c1,14.0,-2.7,1954,-0.6,-0.8,-2.7,.,.,.
Cc1onc(-c2ccccc2)c1C(=O)N1CCCN2C(=O)c3ccccc3C21 (configuration not stated),-1.6,1.0,5529,-0.5,-3.0,0.4,1.0,-0.7,1.8
CCN(CCn1cccn1)C(=O)c1cc(COc2cc(C)ccc2C)on1,1.7,2.1,6036,1.1,0.1,0.6,.,.,.
CCOC(=O)C1CCN(C(=O)c2ccc3nc(-c4ccc(OC)cc4)c(-c4ccc(OC)cc4)nc3c2)CC1,2.6,19.5,5131,29.8*,10.9,14.4,12.4,-2.1,3.2
COc1ccc(-c2nnc(SCC(=O)Nc3ccc(C(=O)O)cc3)n2-c2ccc(Cl)cc2)cc1,10.7,10.0,3869,0.3,28.4,3.2,0.5,0.1,-2.3
CCn1cc([N+](=O)[O-])c(C(=O)Nc2ccc(Cn3nc(C)cc3C)cc2)n1,-3.2,-6.7,10112,-0.2,-2.4,5.6,.,.,.
Cc1nc2c(C)cccc2c2c1CCN2c1ccccc1F,10.2,?,3906,?,34.9*,113.3*,0.1,-5.0,-0.2
O=C(NC1CCCCC1)C(c1ccc(F)cc1)N(CCCN1CCOCC1)C(=O)c1ccc(CN2CCOCC2)o1 (configuration not stated),1.4,9.7,3427,-1.0,18.7,-1.6,.,.,.
CCOc1ccc(NC(=O)c2ccc(Cl)c(NC(=O)c3ccco3)c2)cc1,-4.5,37.8*,3511,0.6,13.7,-2.4,-2.4,-6.2,-2.9
Cc1c(NC(=O)c2cccc(NC(=O)Cc3ccc(F)cc3)c2)c(=O)n(-c2ccccc2)n1C,0.6,2.2,?,-2.2,43.7*,0.6,-2.2,-10.3,-2.9
